# Lassa entry inh = blocks Lassa virus binding to or entry into cells | Lassa virus pseudotype entry inhibition, cell reporter | Potency, µM (top dose mostly 37.9 µM), usual class: inhibitors | 300,000 compounds, 1.2% hits | AID 540256; calls by dose curve; tested in HEK293 cells; further: nearly all actives have a fitted effect of over 50% in size
# Vaccinia mCherry = inhibitors of vaccinia virus infection (mCherry reporter signal) | Potency, µM (titrated, usually from 36.5 µM), actives largely listed as inhibitors | AID 720579 | Vaccinia virus mCherry reporter infection, fluorescence | 310,000 compounds, 0.63% hits; calls by dose curve; tested in A549 cells; further: nearly all actives have a fitted effect of over 35% in size
# MARV entry inh = inhibitors of Marburg virus binding or cell entry | AID 540276 | 300,000 compounds, 1.8% hits | Marburg virus pseudotyped entry inhibition, cell reporter | Potency, µM (highest dose often 37.8 µM), usual class: inhibitors; calls by dose curve; tested in HEK293 cells
# VACV Venus inh = vaccinia inhibition (Venus reporter) | Vaccinia virus Venus reporter expression, fluorescence | Potency, µM (highest dose often 36.5 µM), actives largely listed as inhibitors | 330,000 compounds, 0.46% hits; calls by dose curve; tested in A549 cells; further: nearly all actives have a fitted effect of over 30% in size
# HCMV inh = inhibitors of human cytomegalovirus; HFF cells, HCMV-luciferase reporter, 72 h; stronger effect = lower value; activity change, negative = inhibition, % at 57.5 µM; 410,000 compounds, 4.5% hits; AID 1259415; in the data active means activity change below about -60%; inconclusive means no clear call, values can overlap the other calls; inactive means above about -39%
#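 Two compound doses tested in HFFs infected with HCMV-luciferase, MOI 1 PFU/cell, 72 h at 37C. Lysate luminescence read with OneGlo; data normalized against buffer-only and 10uM Salinomycin inhibitor controls.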
# HCV inh = HCV inhibition; Huh7.5.1 HCVcc-Cre infection, luciferase reporter, 44 h; Potency, µM (titrated, usually from 41.8 µM), hits mostly inhibitors; 340,000 compounds, 3.4% hits; active means well fitted inhibition curve with a large enough effect; inconclusive means small, poorly fitted or top-dose-only effect, or another doubt; inactive means no such curve, though single readings can be large or run the other way
#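 A cell-based infection assay in which seeded cells (1,000 per well) receive test compound after 4 h, are inoculated with HCVcc-Cre at approximately 0.5 moi, and are incubated 44 h before luminescence detection.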
# Hits are given with their value; i = inactive; ? = inconclusive; nt = no result given; + = active, no number. Rows were chosen to be rich in hits. Some 7.8% of all compounds tested hit in one or more screens of this group.
SMILES,Lassa entry inh,Vaccinia mCherry,MARV entry inh,VACV Venus inh,HCMV inh,HCV inh
CCOc1ccc(NC(=O)C(C)Oc2ccccc2C(=O)Nc2ccc(C)c(Cl)c2)cc1 (stereo not drawn),i,nt,i,nt,i,11µM
CCOC(=O)Cc1csc(NC(=O)CSc2ncnc3c2cnn3-c2ccc(OC)cc2)n1,2µM,i,?,i,i,?
CCOC(=O)C(=O)N1CCC(Cc2ccccc2)CC1,i,i,i,i,i,i
CCC[C@H]1[C@@H](NC(=O)Nc2cccc(C(F)(F)F)c2)CC[C@@]23CCCN2C(=O)CCC[C@@H]13,nt,nt,nt,nt,i,nt
COC(=O)C1=C(C)N(Cc2cccc(C(F)(F)F)c2)C(=NCc2ccc(C(F)(F)F)cc2)NC1c1ccc(F)cc1 (stereo not drawn),nt,nt,nt,nt,-101,nt
c1ccc(-c2ccc(-c3nc(-c4ccccn4)no3)cc2)cc1,?,i,?,i,-95,?
CCCCN(CC)CCNC(=O)CCC(=O)Nc1ccc2nc(N3CCN(C)CC3)cc(C)c2c1,nt,?,nt,i,i,i
COc1ccc(COCC(O)CN2CCN(S(=O)(=O)c3c(F)cccc3F)CC2)cc1OC (stereo not drawn),i,i,i,i,i,35µM
COc1ccc(C(=O)NC2CCCc3c2cnn3-c2cccc(C)c2C)o1 (stereo not drawn),nt,nt,nt,nt,-93,?
Cc1nn(-c2cc(N3CCCCC3)ccc2N)c(=O)c2ccccc12,i,i,i,i,nt,i
CCc1ccc(NC(=O)CN2C(=O)c3cccc4cccc2c34)cc1,i,i,i,i,i,nt
CCC(=O)NC(=S)Nc1ccc(NC(=O)c2ccc(Br)o2)cc1,nt,nt,nt,nt,-103,?
O=C(NCc1ccco1)c1ccc2c(c1)N(Cc1ccc(F)cc1)C(=O)c1ccccc1S2(=O)=O,?,i,?,i,i,nt
OC(CNCc1ccco1)Cn1c2ccccc2c2ccccc21 (stereo not drawn),?,nt,16.4µM,nt,i,?
CCCCCCCN=CC1=C(O)CC(c2ccccc2)CC1=O (stereo not drawn),i,i,i,i,i,i
CS(=O)(=O)N(CC(=O)N/N=C/c1cccc2c1OCCO2)c1ccccc1Br,i,nt,i,i,i,i
Cc1nc2cc(C(=O)OCC(=O)NC(C)C(C)C)ccc2n1-c1ccccc1 (stereo not drawn),8.2µM,i,?,i,i,i
O=C(NCCc1nc2ccccc2n1Cc1c(F)cccc1Cl)c1ccco1,i,i,?,i,i,nt
O=C(NCc1cccc(Br)c1)C1CCCCN1S(=O)(=O)c1ccc(F)cc1 (stereo not drawn),i,i,nt,i,i,nt
CC(=O)Nc1cccc(C(=O)/C=C/c2ccc(F)cc2)c1,?,i,?,i,-99,?
O=C1CC(C(=O)N2CCN(c3ccccc3Cl)CC2)CN1Cc1ccccc1 (stereo not drawn),nt,nt,nt,nt,i,i
O=C(/C=C\c1ccco1)Nc1nc(-c2ccccc2)cs1,?,i,?,i,i,i
CC(Oc1ccccc1)C(=O)NCC1Cc2cc(F)cc(-c3ccccn3)c2O1 (stereo not drawn),nt,i,nt,i,nt,nt
CCC(C)NCC(=O)Nc1ccc(-c2nc3cc(NC(=O)CNC(C)CC)ccc3o2)cc1 (stereo not drawn),?,nt,?,i,-84,i
COc1ccc(-c2n[nH]c(C)c2-c2cnn(-c3ccccc3)c2)c(O)c1,i,nt,?,nt,i,i
SMILES,Lassa entry inh,Vaccinia mCherry,MARV entry inh,VACV Venus inh,HCMV inh,HCV inh
Cc1cccc(NC(=O)c2nc[nH]c2C(=O)NCc2ccccc2)c1,nt,i,nt,?,-61,?
Cc1ccccc1C1=NOC2CN(C(=O)c3ccc4c(c3)OCO4)CC12 (stereo not drawn),nt,nt,nt,nt,i,nt
Cc1ccc(CN2c3ccccc3S(=O)(=O)c3ccccc32)cc1,i,i,nt,i,i,nt
COc1cc2nc(N3CCCN(C)CC3)nc(NC3CCNCC3)c2cc1OC,nt,i,nt,i,nt,nt
CCOC(=O)CCC(NC(=O)CC(=O)NC(CCC(=O)OCC)C(=O)OCC)C(=O)OCC (stereo not drawn),nt,nt,nt,nt,-96,i
Cn1c(Sc2ccc(Br)cc2)c(C=O)c2ccccc21,10µM,nt,?,i,i,?
CCOC(=O)C1=C(CS(=O)(=O)c2ccc(OC)c(Cl)c2)NC(=O)NC1c1cccc(OC)c1 (stereo not drawn),i,i,i,i,i,nt
CCOc1cc(Br)cc(C2NC(=O)c3c(sc4c3CCN(C)C4)N2)c1O (stereo not drawn),i,i,i,i,i,nt
COc1ccccc1/C=C/C(=O)NCCC1=CCCCC1,7.9µM,i,?,i,i,i
COc1ccc(C(=O)/C=C/c2ccccc2OC)c(OC(=O)c2ccc([N+](=O)[O-])cc2)c1,i,?,?,i,i,13µM
Cc1cc(C)cc(NS(=O)(=O)c2ccc3c(c2)c(=O)n(C)c(=O)n3C)c1,?,5.6µM,?,5µM,?,6.3µM
COc1ccccc1C1CN(CCNC(=O)c2cnsn2)Cc2ccccc2O1 (stereo not drawn),nt,i,nt,i,nt,nt
C[C@@H](Oc1ccccc1)c1nnn(Cc2ccccc2)c1-c1c([C@@H](C)Oc2ccccc2)nnn1Cc1ccccc1,nt,i,nt,i,-72,i
COc1cccc(C2CC(c3ccc(Br)cc3)=NN2C(=O)c2ccncc2)c1OC (stereo not drawn),?,14µM,?,?,i,?
COC(=O)[C@@]1(C=C2c3ccc(F)cc3[C@@H](OC)[C@@H]2C)[C@@H]2Oc3ccccc3[C@@H]21,nt,nt,i,nt,nt,nt
CCOC(=O)c1c(NC(=O)COC(=O)c2ccc(Cl)nc2)sc(C(=O)N(C)C)c1C,i,i,i,i,i,i
S=C(NCc1ccco1)N1CCN(c2nc(-c3ccccc3)cs2)CC1,i,i,i,i,?,?
O=C(Nc1ccc(N2CCN(C(=O)c3ccco3)CC2)c(Cl)c1)c1cc2ccccc2o1,?,11µM,?,16µM,-99,3.5µM
Cc1ccc(-c2cc(C(F)F)nc(NCc3cccnc3)n2)cc1,?,i,?,?,i,6.31µM
CN(CC(=O)Nc1ccc(F)cc1)C(=O)c1ccncc1,i,i,i,i,-72,i
Cc1cccc(-n2ncc3c2CCCC3NC(=O)Cc2c(C)noc2C)c1C (stereo not drawn),nt,nt,nt,nt,?,8.9µM
O=C(CCCN1C(=O)/C(=C/c2ccccc2OC(F)F)SC1=S)Nc1cccnc1,?,?,?,?,-65,11µM
CCC(Oc1ccccc1)C(=O)N1CCN(Cc2cc(=O)n3nc(-c4cccc(C)c4)sc3n2)CC1 (stereo not drawn),i,i,nt,?,i,nt
COCCNC(=O)C1CCCN(Cc2ccc(C#N)cc2)CC1 (stereo not drawn),nt,i,nt,i,i,nt
S=c1[nH]nc(C2CCCCC2)n1Cc1ccccc1,?,i,i,i,?,i
SMILES,Lassa entry inh,Vaccinia mCherry,MARV entry inh,VACV Venus inh,HCMV inh,HCV inh
COC(=O)C1CCN(c2csc3ccc(C)cc3c2=O)CC1,i,i,nt,i,i,nt
C=CCNC(=O)c1c[nH]c2ccc(S(=O)(=O)N(C)c3ccc(OCC)cc3)cc2c1=O,nt,nt,nt,nt,-66.5,?
Nc1nonc1-n1nnc(C(=O)N/N=C/c2ccc(Br)cc2)c1-c1ccc2c(c1)OCO2,i,i,?,i,+,i
O=C(C1COc2ccccc2O1)N1CCN(c2nc3c(F)cccc3s2)CC1 (stereo not drawn),i,i,nt,i,i,nt
CC(=O)N1CCc2c(sc3c2c(=O)n(CCc2ccccc2)c(=O)n3Cc2ccc(Cl)cc2)C1,nt,?,?,i,-106.2,nt
O=C(NCC1CC1)c1ccc2sc([C@H]3C[C@H](O)[C@@H](CO)O3)nc2c1,nt,i,nt,i,-102,nt

# Source: PubChem (National Center for Advancing Translational Sciences (NCATS))
